# Experimental data as given in PubChem BioAssay (Tox21).
# Results filed as inconclusive are left out. Where a call stands in place of a potency, no number is given. Calls of active or inactive are those of the source. Unless noted, calls come from the whole dose curve; as a rule, active = well fitted curve in the direction sought with a large enough effect in the repeat runs; inconclusive = weak or mixed curves; inactive = no such curve, though single readings can be large; an effect the other way counts as inactive or inconclusive.
# Tests used:
# [1] = qHTS assay to identify small molecule antagonists of the glucocorticoid receptor (GR) signaling pathway - cell viability counter screen (AID 720693); note: nearly all actives have a fitted effect of over 55% in size
# [2] = qHTS assay for identifying genotoxic compounds that show differential cytotoxicity against isogenic chicken DT40 cell lines with known DNA damage response pathways - wild type cell line (AID 743012); note: nearly all actives have a fitted effect of over 60% in size; note: potency is the fitted concentration of half-maximal effect
# How it was run: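 Quantitative HTS on parental DT40 cells: 40 h compound treatment at 37 C/5% CO2, with viability then determined by CellTiter-Glo luminescence. Values serve as the DNA repair-proficient reference for differential cytotoxicity.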
# [3] = qHTS assay for identifying genotoxic compounds that show differential cytotoxicity against isogenic chicken DT40 cell lines with known DNA damage response pathways - Rev3 mutant cell line (AID 743014); note: nearly all actives have a fitted effect of over 55% in size; note: potency is the fitted concentration of half-maximal effect
# [4] = qHTS assay for identifying genotoxic compounds that show differential cytotoxicity against isogenic chicken DT40 cell lines with known DNA damage response pathways - Rad54/Ku70 mutant cell line (AID 743015); note: nearly all actives have a fitted effect of over 60% in size; note: potency is the fitted concentration of half-maximal effect
# [5] = qHTS assay to identify small molecule antagonists of the androgen receptor (AR) signaling pathway - cell viability counter screen (AID 743033; note: nearly all actives have a fitted effect of over 45% in size)
# [6] = target: Androgen receptor (Homo sapiens) (UniProt P10275); test: qHTS assay to identify small molecule antagonists of the androgen receptor (AR) signaling pathway (AID 743035; active = well fitted inhibition curve with a large enough effect in the signal ratio in the repeat runs, not every such curve was filed as active; the % refers to the signal ratio; note: potency is the fitted concentration of half-maximal effect)
# How it was run: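 Cell line: GeneBLAzer AR-UAS-bla GripTite (HEK293). Stimulus: R1881 added after compound. Exposure: 16 h, 37C, 5% CO2. Readout: LiveBLAzer B/G FRET fluorescence after 2 h at room temperature.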
# [7] = target: Androgen receptor (Homo sapiens) (UniProt P10275); test: qHTS assay to identify small molecule agonists of the androgen receptor (AR) signaling pathway (AID 743036; active = well fitted activation curve with a large enough effect in the signal ratio in the repeat runs, with a control signal flat, not every such curve was filed as active; the % refers to the signal ratio)
# How it was run: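 In this Tox21 qHTS, 2,000 HEK293 AR-bla cells per well were incubated with compounds for 16 h at 37C and 5% CO2. Fluorescence intensity was recorded 2 h after adding LiveBLAzer B/G FRET substrate at room temperature.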
# [8] = target: Androgen receptor (Homo sapiens) (UniProt P10275); test: qHTS assay to identify small molecule agonists of the androgen receptor (AR) signaling pathway using the MDA cell line (AID 743040; note: nearly all actives have a fitted effect of over 20% in size)
# How it was run: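 Cells plated, 5 h at 37C/0% CO2; compound or DMSO pinned; 16 h at 37C; ONE-Glo added; luminescence measured after 30 min at room temperature. Reporter line: MDA-kb2 with MMTV-luciferase responsive to AR and GR.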
# [9] = qHTS assay to identify small molecule antagonists of the androgen receptor (AR) signaling pathway using the MDA cell line - cell viability counter screen (AID 743041; note: nearly all actives have a fitted effect of over 45% in size)
# How it was run: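 Cells were plated at 3,000 per well and left 5 h. Compounds in DMSO were then pinned in, followed by R1881. After 16 h at 37C, CellTiter-Fluor fluorescence gave viability.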
# [10] = target: Androgen receptor (Homo sapiens) (UniProt P10275); test: qHTS assay to identify small molecule antagonists of the androgen receptor (AR) signaling pathway using the MDA cell line (AID 743042; note: nearly all actives have a fitted effect of over 55% in size; note: potency is the fitted concentration of half-maximal effect)
# How it was run: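 Antagonist mode: compounds plus R1881 agonist added to MDA-kb2 AR-luc cells, incubated 16 h at 37C. Luciferase reporter luminescence quantified, with multiplexed CellTiter-Fluor readout for cell viability.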
# [11] = qHTS assay to identify small molecule antagonists of the thyroid receptor (TR) signaling pathway - cell viability counter screen (AID 743064); note: nearly all actives have a fitted effect of over 50% in size
# How it was run: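 Counter screen for cytotoxicity: compound plus T3 (1 nM final) on GH3.TRE-Luc cells, 23.5 h at 37 °C, then fluorescence viability readout with CellTiter-Fluor.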
# [12] = qHTS assay to identify small molecule antagonists of the thyroid receptor (TR) signaling pathway (AID 743065); note: series mostly up to about 70 µM; nearly all actives have a fitted effect of over 55% in size
# How it was run: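 Antagonism measured as loss of luciferase signal in GH3 cells stably carrying a TRE-luciferase reporter, co-treated with compound and T3 (1 nM final) for 23.5 h at 37 C. Viability was read in the same well by CellTiter-Fluor.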
# [13] = system: thyroid hormone receptor (rat, GH3 cells); test: qHTS assay to identify small molecule agonists of the thyroid receptor (TR) signaling pathway (AID 743066; calls by dose curve)
# [14] = target: Estrogen receptor (Homo sapiens) (UniProt P03372); test: qHTS assay to identify small molecule antagonists of the estrogen receptor alpha (ER-alpha) signaling pathway (AID 743069; active = well fitted curve in the direction sought with a large enough effect in the signal ratio in the repeat runs, not every such curve was filed as active; the % refers to the signal ratio)
# How it was run: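 ER-alpha-UAS-bla GripTite HEK293 line; 2% charcoal-stripped FBS overnight; plated, 4 hr 37C/5% CO2; cpd in DMSO + 17beta-estradiol, 18 hr 37C; LiveBLAzer B/G FRET substrate 2 hr RT; fluorescence intensity.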
# [15] = qHTS assay to identify small molecule antagonists of the estrogen receptor alpha (ER-alpha) signaling pathway - cell viability counter screen (AID 743074; calls by dose curve;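 note: HEK293 cells carrying ER-alpha-UAS-bla reporter stimulated with 17beta-estradiol; nearly all actives have a fitted effect of over 45% in size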)
# [16] = target: Estrogen receptor (Homo sapiens) (UniProt P03372); test: qHTS assay to identify small molecule agonists of the estrogen receptor alpha (ER-alpha) signaling pathway (AID 743075; calls by dose curve;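 note: HEK293 GripTite cells with ER-alpha and UAS-driven beta-lactamase reporter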)
# [17] = target: Estrogen receptor (Homo sapiens) (UniProt P03372); test: qHTS assay to identify small molecule agonists of the estrogen receptor alpha (ER-alpha) signaling pathway using the BG1 cell line (AID 743079); note: nearly all actives have a fitted effect of over 20% in size
# [18] = qHTS assay to identify small molecule antagonists of the estrogen receptor alpha (ER-alpha) signaling pathway using the BG1 cell line (AID 743080; calls by dose curve;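 note: BG1 cells stimulated with 17beta-estradiol alongside compound; nearly all actives have a fitted effect of over 25% in size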; note: potency is the fitted concentration of half-maximal effect)
# How it was run: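 Luminescence from a 4×ERE-luciferase reporter in BG1-Luc-4E2 cells served as read-out. Cells, pre-cultured 5 days in stripped-serum phenol-red-free medium, were exposed to compound with 17beta-estradiol co-stimulation for 21.5 h at 37 C.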
# [19] = qHTS assay to identify small molecule antagonists of the estrogen receptor alpha (ER-alpha) signaling pathway using the BG1 cell line - cell viability counter screen (AID 743081);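 note: compound given together with 17beta-estradiol as the ER stimulus; series mostly up to about 70 µM; nearly all actives have a fitted effect of over 45% in size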
# Aromatase (Homo sapiens) = Aromatase (Homo sapiens) (UniProt P11511); test: qHTS assay to identify aromatase inhibitors (AID 743083)
# Sequence of Aromatase (Homo sapiens) (P11511 whole entry, looked up): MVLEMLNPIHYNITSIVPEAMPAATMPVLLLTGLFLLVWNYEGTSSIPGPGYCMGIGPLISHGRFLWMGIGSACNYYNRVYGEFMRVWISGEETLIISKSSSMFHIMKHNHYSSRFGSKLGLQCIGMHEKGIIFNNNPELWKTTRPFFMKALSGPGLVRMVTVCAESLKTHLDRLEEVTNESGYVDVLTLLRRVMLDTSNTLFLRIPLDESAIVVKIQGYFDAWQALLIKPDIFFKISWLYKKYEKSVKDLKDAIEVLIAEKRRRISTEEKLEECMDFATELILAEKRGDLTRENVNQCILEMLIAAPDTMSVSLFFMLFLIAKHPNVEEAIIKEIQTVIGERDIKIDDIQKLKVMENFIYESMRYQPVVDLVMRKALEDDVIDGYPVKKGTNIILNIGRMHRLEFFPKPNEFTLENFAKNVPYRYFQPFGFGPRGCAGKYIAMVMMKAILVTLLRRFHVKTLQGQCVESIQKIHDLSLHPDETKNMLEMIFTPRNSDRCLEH
# Sequence of Androgen receptor (Homo sapiens) (P10275 whole entry, looked up): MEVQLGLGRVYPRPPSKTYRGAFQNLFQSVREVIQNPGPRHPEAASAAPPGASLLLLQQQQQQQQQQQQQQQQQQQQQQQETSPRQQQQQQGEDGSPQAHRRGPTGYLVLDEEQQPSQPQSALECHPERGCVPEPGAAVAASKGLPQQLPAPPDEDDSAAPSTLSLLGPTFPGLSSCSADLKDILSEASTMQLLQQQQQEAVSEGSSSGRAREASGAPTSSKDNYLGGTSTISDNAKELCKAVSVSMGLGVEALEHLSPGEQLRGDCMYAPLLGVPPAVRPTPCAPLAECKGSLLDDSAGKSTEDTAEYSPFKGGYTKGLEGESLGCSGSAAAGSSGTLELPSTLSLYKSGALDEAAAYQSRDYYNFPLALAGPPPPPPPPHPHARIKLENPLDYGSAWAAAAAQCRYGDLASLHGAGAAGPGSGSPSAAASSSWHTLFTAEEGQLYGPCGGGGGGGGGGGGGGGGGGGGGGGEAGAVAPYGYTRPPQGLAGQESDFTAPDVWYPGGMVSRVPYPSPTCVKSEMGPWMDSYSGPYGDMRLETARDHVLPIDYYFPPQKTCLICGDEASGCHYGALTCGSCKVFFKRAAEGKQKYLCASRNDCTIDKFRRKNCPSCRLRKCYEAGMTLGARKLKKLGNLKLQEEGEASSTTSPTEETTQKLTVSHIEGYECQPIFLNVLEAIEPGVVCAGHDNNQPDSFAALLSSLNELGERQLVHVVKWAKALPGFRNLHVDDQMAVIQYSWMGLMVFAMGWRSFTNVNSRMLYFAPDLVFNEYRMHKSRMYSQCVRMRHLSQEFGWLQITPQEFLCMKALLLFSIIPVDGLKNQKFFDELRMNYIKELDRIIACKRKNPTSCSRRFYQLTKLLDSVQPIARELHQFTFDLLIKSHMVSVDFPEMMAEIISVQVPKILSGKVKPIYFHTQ
# Sequence of Estrogen receptor (Homo sapiens) (P03372 whole entry, looked up): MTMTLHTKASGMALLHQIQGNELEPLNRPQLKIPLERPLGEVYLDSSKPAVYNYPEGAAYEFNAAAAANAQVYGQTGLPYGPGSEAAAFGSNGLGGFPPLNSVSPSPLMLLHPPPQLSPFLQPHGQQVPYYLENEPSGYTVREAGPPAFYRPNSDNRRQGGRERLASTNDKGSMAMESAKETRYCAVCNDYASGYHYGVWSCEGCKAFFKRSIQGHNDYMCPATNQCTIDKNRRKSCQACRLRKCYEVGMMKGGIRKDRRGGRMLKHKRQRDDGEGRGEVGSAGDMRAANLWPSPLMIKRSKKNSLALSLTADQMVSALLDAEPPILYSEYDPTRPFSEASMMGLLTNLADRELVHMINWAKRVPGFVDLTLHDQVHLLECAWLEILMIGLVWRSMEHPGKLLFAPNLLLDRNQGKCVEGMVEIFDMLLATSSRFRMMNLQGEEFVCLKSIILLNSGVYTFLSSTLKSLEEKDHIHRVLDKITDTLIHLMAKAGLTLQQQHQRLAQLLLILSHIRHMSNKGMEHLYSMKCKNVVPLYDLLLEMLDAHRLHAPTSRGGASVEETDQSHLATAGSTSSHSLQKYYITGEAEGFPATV
Structure (SMILES),outcome [1],Potency [2],Potency [3],Potency [4],Potency [5],Potency [6],outcome [7],outcome [8],Potency [9],Potency [10],Potency [11],Potency [12],outcome [13],outcome [14],outcome [15],outcome [16],Potency [17],Potency [18],outcome [19],Potency (Aromatase (Homo sapiens))
O=C(O)CCSSCCC(=O)O,inactive,inactive,inactive,inactive,inactive,inactive,inactive,inactive,inactive,inactive,inactive,inactive,inactive,inactive,inactive,inactive,inactive,inactive,inactive,inactive
CC1(CO)CN(c2ccccc2)NC1=O (centres undefined),inactive,inactive,inactive,inactive,inactive,inactive,–,inactive,inactive,inactive,inactive,–,inactive,–,inactive,–,–,–,inactive,inactive
O=C(OCC(COC(=O)c1cccnc1)(COC(=O)c1cccnc1)COC(=O)c1cccnc1)c1cccnc1,inactive,inactive,inactive,inactive,inactive,inactive,inactive,inactive,inactive,inactive,inactive,inactive,inactive,inactive,inactive,inactive,inactive,inactive,inactive,inactive
COCCOCCOCCOCCO,inactive,inactive,inactive,inactive,inactive,inactive,inactive,inactive,inactive,inactive,inactive,inactive,inactive,inactive,inactive,inactive,inactive,inactive,inactive,inactive
Nc1ccc2cc(S(=O)(=O)O)cc(O)c2c1,inactive,inactive,inactive,inactive,inactive,inactive,inactive,inactive,inactive,inactive,inactive,inactive,inactive,inactive,inactive,inactive,inactive,inactive,inactive,inactive
CC(C)NCC(O)COc1cccc2[nH]ccc12 (centres undefined),inactive,inactive,inactive,inactive,inactive,inactive,inactive,inactive,inactive,inactive,inactive,inactive,inactive,–,inactive,–,–,–,inactive,inactive
O=C(Nc1ccc(Cl)c(Cl)c1)C1CC1,inactive,29.8 µM (active),26.6 µM (active),29.8 µM (active),inactive,19 µM (active),inactive,inactive,inactive,29.8 µM (active),inactive,–,inactive,inactive,–,inactive,–,21.1 µM (active),inactive,inactive
C=CCCCCCCCCCCCC,inactive,inactive,inactive,inactive,inactive,inactive,–,inactive,inactive,inactive,inactive,inactive,inactive,–,–,–,–,–,inactive,inactive
CCN(C)C(=O)Oc1cccc([C@H](C)N(C)C)c1,inactive,inactive,inactive,inactive,inactive,inactive,inactive,inactive,inactive,inactive,inactive,inactive,inactive,inactive,inactive,inactive,inactive,inactive,inactive,inactive
OCCN(CCO)c1cccc(Cl)c1,inactive,inactive,inactive,inactive,inactive,inactive,inactive,inactive,inactive,inactive,inactive,inactive,inactive,–,inactive,–,–,–,inactive,inactive
O=C(O)c1cc(Cl)cc([N+](=O)[O-])c1Cl,inactive,inactive,inactive,inactive,inactive,inactive,inactive,inactive,inactive,inactive,inactive,inactive,inactive,inactive,inactive,inactive,inactive,inactive,inactive,inactive
CC(C)c1ccc2cc(C(C)C)ccc2c1,inactive,inactive,inactive,inactive,inactive,inactive,inactive,inactive,inactive,inactive,inactive,inactive,inactive,inactive,inactive,inactive,inactive,–,inactive,inactive
CC(S)C(=O)NCC(=O)O (centres undefined),inactive,inactive,inactive,inactive,inactive,inactive,inactive,inactive,inactive,inactive,inactive,inactive,inactive,–,inactive,–,–,–,inactive,inactive
CC(C(=O)O)c1ccc2c(c1)CC(=O)c1ccccc1S2 (centres undefined),inactive,inactive,inactive,inactive,inactive,inactive,–,inactive,inactive,inactive,inactive,–,inactive,inactive,inactive,inactive,inactive,inactive,–,inactive
